We go through 14 compounds from PubChem BioAssay (NCI).

Compounds without any hit were thinned out: in the full panel of roughly 83,000, 20% have a hit.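 The test compound was applied at a single concentration to cells in 96-well plates for 48 hours, and percent growth was recorded.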 Values without a mark were called inactive. Active and inactive are the calls of the source. Rule for the calls: active = growth percent below 10; inactive = the rest.

Some test systems named below: SR leukemia; RPMI-8226 leukemia; OVCAR-8 ovarian; OVCAR-5 ovarian; OVCAR-4 ovarian; SK-OV-3 ovarian; IGROV1 ovarian; OVCAR-3 ovarian; HS 578T breast; NCI/ADR-RES ovarian.
Holding throughout (assay): NCI-60 one-dose screen, 48 h (100 = growth as untreated, 0 = no growth, -100 = all killed)
Common to all, as to settings: 10 µM unless noted

Take `CN(C)c1ccc(CNCCO)cc1`: the growth in the assay on SR leukemia is 108%; in the assay with RPMI-8226 leukemia it was 84.6%; in the assay with OVCAR-8 ovarian, 90.6%; in the assay with OVCAR-5 ovarian it was 67.6%; in the assay with OVCAR-4 ovarian it was 112%; in the assay with SK-OV-3 ovarian, 71.4%. Besides, the growth in the assay on IGROV1 ovarian was 107%; in the assay with OVCAR-3 ovarian it was 104%; in the assay with HS 578T breast, 96%; in the assay on NCI/ADR-RES ovarian, 103%.
With `O=C(CCCCCCCC(=O)N1CCCCC1)N1CCCCC1`, the growth in the assay on SR leukemia was 135%; in the assay with RPMI-8226 leukemia, 103%; in the assay with OVCAR-8 ovarian, 98.8%; in the assay on OVCAR-5 ovarian, 98.7%; with OVCAR-4 ovarian, 107%; in the assay on SK-OV-3 ovarian, 115%. Moreover, the growth in the assay on IGROV1 ovarian was 109%; in the assay on OVCAR-3 ovarian it was 111%; in the assay with HS 578T breast, 96.5%; in the assay with NCI/ADR-RES ovarian it was 89%.
With `COc1cc(/C=C/C(=O)N2CCN(C(=O)c3cc(OC)c(OC)c(OC)c3)CC2)ccc1OCCCOc1cc2c(cc1OC)C(=O)N1CCC[C@H]1C=N2`, the growth is -15.4% (active) in the assay with SR leukemia; 15.2% in the assay with RPMI-8226 leukemia; 14.1% in the assay on OVCAR-8 ovarian; 8.34% (active) in the assay with OVCAR-5 ovarian; 16% in the assay with OVCAR-4 ovarian; 20.3% with SK-OV-3 ovarian. The growth in the assay with IGROV1 ovarian is -57.9% (active); in the assay on OVCAR-3 ovarian, -11.9% (active); with HS 578T breast, -2.23% (active); in the assay with NCI/ADR-RES ovarian, 78.6%.
With `c1ccc(Nc2nc3c(s2)CCc2c[nH]cc2-3)nc1`, the growth was 75.8% in the assay with SR leukemia; 89% with RPMI-8226 leukemia; 90.7% in the assay on OVCAR-8 ovarian; 108% in the assay on OVCAR-5 ovarian; 78% with OVCAR-4 ovarian; 83.7% with SK-OV-3 ovarian. Further, the growth with IGROV1 ovarian was 86.2%; with OVCAR-3 ovarian, 74.1%; with HS 578T breast, 96%; in the assay on NCI/ADR-RES ovarian, 92.7%.
For the compound `COc1ccc(Cl)cc1Nc1nc(C(F)(F)F)ccc1C(=O)N/N=C/c1ccc([N+](=O)[O-])cc1`, the growth in the assay with SR leukemia was 0.718% (active); in the assay on RPMI-8226 leukemia, -49.7% (active); in the assay with OVCAR-8 ovarian it was 9.77% (active); in the assay on OVCAR-5 ovarian, 4.96% (active); in the assay on OVCAR-4 ovarian, -12.1% (active); with SK-OV-3 ovarian, 14.5%. Moreover, the growth in the assay on IGROV1 ovarian is -0.273% (active); in the assay with OVCAR-3 ovarian, -1% (active); in the assay on HS 578T breast it was 3.18% (active); in the assay on NCI/ADR-RES ovarian it was 2.09% (active).
For `Cc1nc2ccccc2c(/C=C/c2ccc(F)cc2)c1C(=O)/C=C/c1ccccc1`, the growth in the assay with SR leukemia was 8.92% (active); in the assay with RPMI-8226 leukemia, 1.46% (active); with OVCAR-8 ovarian, 2.09% (active); with OVCAR-5 ovarian, -22% (active); in the assay with OVCAR-4 ovarian it was 36.4%; in the assay on SK-OV-3 ovarian, 56%. In addition, the growth was 13.6% with IGROV1 ovarian, -15.4% (active) with OVCAR-3 ovarian, 22.4% in the assay with HS 578T breast and 2.57% (active) in the assay on NCI/ADR-RES ovarian.
For `CC(C)(C)OC(=O)CN1CCc2c(sc3ncnc(N4CCN(c5ccc(F)cc5)CC4)c23)C1`, the growth is 79.8% in the assay with SR leukemia; 57.7% with RPMI-8226 leukemia; 73.2% in the assay on OVCAR-8 ovarian; 82.8% in the assay on OVCAR-5 ovarian; 85.5% with OVCAR-4 ovarian; 102% in the assay with SK-OV-3 ovarian. Further, the growth with IGROV1 ovarian was 89.8%; in the assay with OVCAR-3 ovarian, 90.5%; with HS 578T breast, 70.4%; in the assay with NCI/ADR-RES ovarian, 79.7%.
`CCn1cc(C(=O)N/N=C/c2ccccc2)c(=O)c2cc(F)c(N3CCNC(C)C3)c(F)c21` (stereo not given): the growth in the assay with SR leukemia was -14.6% (active); with RPMI-8226 leukemia it was -42.4% (active); in the assay with OVCAR-8 ovarian it was 28.4%; in the assay on OVCAR-5 ovarian, 67%; with OVCAR-4 ovarian, 70.7%; with SK-OV-3 ovarian, 104%. In addition, the growth in the assay on IGROV1 ovarian was 58%; with OVCAR-3 ovarian, -75% (active); in the assay on HS 578T breast, 69.7%; in the assay on NCI/ADR-RES ovarian, 56%.
Take `COc1ccc(-c2nc3ccc(C)cc3c3c2c(=O)n(C)c(=O)n3C)cc1OC`: the growth is 99.4% with SR leukemia; 101% in the assay with RPMI-8226 leukemia; 107% in the assay with OVCAR-8 ovarian; 97% with OVCAR-5 ovarian; 122% in the assay on OVCAR-4 ovarian; 109% in the assay on SK-OV-3 ovarian. The growth was 108% with IGROV1 ovarian, 111% with OVCAR-3 ovarian, 74.3% in the assay on HS 578T breast and 92.5% with NCI/ADR-RES ovarian.
Consider `C[N+]1=C(/C=C/c2ccccc2Cl)C(C)(C)c2ccccc21`, for which the growth in the assay on SR leukemia was 18.2%; in the assay with RPMI-8226 leukemia, 66.9%; in the assay with OVCAR-8 ovarian it was 90.8%; in the assay with OVCAR-5 ovarian, 100%; in the assay on OVCAR-4 ovarian, 96.1%; in the assay on SK-OV-3 ovarian, 94.3%. The growth in the assay on IGROV1 ovarian is 90.6%; in the assay with OVCAR-3 ovarian, 78.3%; in the assay on HS 578T breast, 102%; in the assay on NCI/ADR-RES ovarian, 101%.
As for `COc1ccc(Nc2ncc(C#N)c(NCCCNC(=O)C3CCC3)n2)cc1`, the growth in the assay on SR leukemia is 46.3%; in the assay with RPMI-8226 leukemia, 85.8%; in the assay with OVCAR-8 ovarian it was 64%; in the assay with OVCAR-5 ovarian, 79.6%; in the assay with OVCAR-4 ovarian it was 77.7%; with SK-OV-3 ovarian it was 77.6%. Also, the growth with IGROV1 ovarian was 54.4%; in the assay on OVCAR-3 ovarian it was 70.2%; in the assay with HS 578T breast, 47.7%; in the assay with NCI/ADR-RES ovarian it was 83.1%.
On to `CCCCCCCCCCCCCCCCCCOc1ccccc1CC(=O)NCC[N+](C)(C)C`, for which the growth is 21.3% with SR leukemia; 17.9% in the assay on RPMI-8226 leukemia; 41.7% with OVCAR-8 ovarian; 14.6% in the assay on OVCAR-5 ovarian; 46.7% in the assay with OVCAR-4 ovarian; 84.9% with SK-OV-3 ovarian. The growth with IGROV1 ovarian is -49.7% (active); in the assay on OVCAR-3 ovarian, 35%; in the assay with HS 578T breast, 61.8%; in the assay with NCI/ADR-RES ovarian, 99.3%.
Consider `NS(=O)(=O)c1ccc(C(=O)NN2C(=O)c3ccccc3C2=O)cc1`, for which the growth with SR leukemia was 105%; with RPMI-8226 leukemia, 109%; in the assay on OVCAR-8 ovarian, 107%; in the assay on OVCAR-5 ovarian it was 110%; in the assay with OVCAR-4 ovarian, 113%; in the assay on SK-OV-3 ovarian, 117%. Further, the growth in the assay with IGROV1 ovarian was 113%; in the assay on OVCAR-3 ovarian, 108%; with HS 578T breast, 102%; in the assay with NCI/ADR-RES ovarian it was 112%.
As to `COc1ccc(C2CC(c3ccccc3)=NN2C(=O)c2cc(OC)c(OC)c(OC)c2)cc1O` (stereo not given), the growth with SR leukemia was 29.8%; in the assay on RPMI-8226 leukemia, -20.5% (active); in the assay with OVCAR-8 ovarian, 24.4%; in the assay with OVCAR-5 ovarian, 60.1%; in the assay with OVCAR-4 ovarian, 42%; with SK-OV-3 ovarian, 54.9%. Further, the growth is 3.37% (active) in the assay with IGROV1 ovarian, 17% with OVCAR-3 ovarian, 23.5% with HS 578T breast and -11.9% (active) with NCI/ADR-RES ovarian.
